Data taken from PubChem BioAssay (Tox21).
Inconclusive results are not listed. Activity calls are given as the source filed them. Unless noted, the call rests on the fitted dose curve; in most records, active means well fitted curve in the direction sought with a large enough effect in the repeat runs; inconclusive means weak or mixed curves; inactive means no such curve, though single readings can be large; an effect the other way counts as inactive or inconclusive.

Experiments:
[1] = qHTS assay for small molecules that induce genotoxicity in human embryonic kidney cells expressing luciferase-tagged ATAD5 (AID 651632); further: nearly all actives have a fitted effect of over 15% in size; further: potency means the concentration at half of the fitted maximal effect
Method in brief: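 Concentration-response screen for ATAD5 upregulation in HEK293T luciferase reporter cells; 16 hr treatment at 37C, then luminescence after 30 min with Amplite at room temperature.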

[2] = qHTS assay for small molecule agonists of the p53 signaling pathway - cell viability (AID 651633; calls by dose curve; further: nearly all actives have a fitted effect of over 30% in size; further: potency means the concentration at half of the fitted maximal effect)
Method in brief: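 Viability counter-read: CellTiter-Glo luminescence (30 min, room temperature) in the same p53RE-bla plates. These plates had been exposed to compounds for 16 h at 37 C.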

[3] = qHTS assay for small molecules that induce genotoxicity in human embryonic kidney cells expressing luciferase-tagged ATAD5 - cell viability (AID 651634; calls by dose curve; further: nearly all actives have a fitted effect of over 25% in size; further: potency means the concentration at half of the fitted maximal effect)
Method in brief: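 15.5 hr compound or vehicle exposure of HEK293T cells expressing luciferase-tagged ATAD5 at 37C; live-cell protease activity is read by fluorescence after 30 min of CellTiter-Fluor.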

[4] = qHTS assay for small molecule disruptors of the mitochondrial membrane potential - cell viability (AID 720634; calls by dose curve; further: nearly all actives have a fitted effect of over 20% in size; further: potency means the concentration at half of the fitted maximal effect)
Method in brief: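 In this qHTS format, HepG2 cells plated overnight were pinned with compound, incubated 1 hr, and assayed for ATP luminescence with CellTiter-Glo after m-MPI dye addition.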

[5] = qHTS assay for small molecule disruptors of the mitochondrial membrane potential (AID 720635); further: potency means the concentration at half of the fitted maximal effect
Method in brief: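 Mitochondrial membrane potential tracked with Mito-MPS dye, red aggregates (ex 540/em 590 nm) against green monomers (ex 490/em 535 nm). Compound treatment 1 hr at 37C, dye 30 min in HepG2.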

[6] = qHTS assay to test for compound auto fluorescence at 590 nm (red) in HepG2 cells (AID 720674)
Method in brief: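 We screened compounds on adherent HepG2 cells, incubating them for an hour at 37 C in 5% CO2 before reading emission at 590 nm under 540 nm excitation; values reflect equivalence to Rose Bengal sodium fluorescence.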

[7] = qHTS assay to test for compound auto fluorescence at 535 nm (green) in HepG2 cells (AID 720675)
[8] = qHTS assay to test for compound auto fluorescence at 460 nm (blue) in HEK293 cells (AID 720678)
Method in brief: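 Cells were seeded and left to adhere for 4-5 hr at 37C. Compounds were then pin-transferred. After an overnight incubation at 37C under 5% CO2, intrinsic fluorescence at 405/460 nm was measured and referenced to triamterene.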

[9] = qHTS assay to test for compound auto fluorescence at 590 nm (red) in HEK293 cells (AID 720679)
Method in brief: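 Each well held 2,000 HEK293 cells in medium containing 10% dialyzed FBS. Following 4-5 hr attachment at 37C, 23 nL test compound or DMSO was added; plates sat overnight, and red fluorescence (540/590nm) was recorded.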

[10] = qHTS assay to test for compound auto fluorescence at 535 nm (green) in HEK293 cells (AID 720680)
[11] = qHTS assay to test for compound auto fluorescence at 460 nm (blue) in HEK293 cell free culture (AID 720681)
Method in brief: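 Blue fluorescence (Ex 405/Em 460 nm, triamterene-equivalent) was read immediately after pin transfer of compound or DMSO into medium (DMEM, 10% FBS) without cells.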

[12] = qHTS assay to test for compound auto fluorescence at 535 nm (green) in HEK293 cell free culture (AID 720682)
Method in brief: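 Measurement is a direct plate read of green fluorescence (485 nm in, 535 nm out) after compound addition to serum-supplemented DMEM lacking cells, with fluorescein used to express intensities.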

[13] = qHTS assay to test for compound auto fluorescence at 590 nm (red) in HepG2 cell free culture (AID 720684)
Method in brief: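 No cells present: MEM + 10% FBS only. Compound pinned in, red label read (540/590 nm). Activity = fluorescence equivalent to Rose Bengal sodium.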

[14] = qHTS assay to test for compound auto fluorescence at 460 nm (blue) in HepG2 cell free culture (AID 720685)
Method in brief: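 Cell-free plates of MEM plus 10% FBS received 23 nL compound or DMSO vehicle; blue-channel (405/460 nm) intensity scored against triamterene as reference fluorophore.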

[15] = qHTS assay to test for compound auto fluorescence at 535 nm (green) in HepG2 cell free culture (AID 720686)
[16] = qHTS assay to test for compound auto fluorescence at 460 nm (blue) in HepG2 cells (AID 720687)
Method in brief: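 Blue-channel autofluorescence (Ex/Em 405/460 nm, triamterene-equivalent) was measured after 1 hr compound exposure at 37 C, 5% CO2. Cells were HepG2, plated overnight at 37 C in MEM plus 10% FBS.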

[17] = target: Glucocorticoid receptor (Homo sapiens) (UniProt P04150); assay: qHTS assay to identify small molecule agonists of the glucocorticoid receptor (GR) signaling pathway (AID 720691; active means well fitted activation curve with a large enough effect in the signal ratio in the repeat runs, not every such curve was filed as active; the % refers to the signal ratio); settings: GR-bla HeLa, beta-lactamase reporter ratio, 18 h; activation: at 62.4 µM (top of the series)
Sequence of Glucocorticoid receptor (Homo sapiens) (P04150 whole entry, looked up): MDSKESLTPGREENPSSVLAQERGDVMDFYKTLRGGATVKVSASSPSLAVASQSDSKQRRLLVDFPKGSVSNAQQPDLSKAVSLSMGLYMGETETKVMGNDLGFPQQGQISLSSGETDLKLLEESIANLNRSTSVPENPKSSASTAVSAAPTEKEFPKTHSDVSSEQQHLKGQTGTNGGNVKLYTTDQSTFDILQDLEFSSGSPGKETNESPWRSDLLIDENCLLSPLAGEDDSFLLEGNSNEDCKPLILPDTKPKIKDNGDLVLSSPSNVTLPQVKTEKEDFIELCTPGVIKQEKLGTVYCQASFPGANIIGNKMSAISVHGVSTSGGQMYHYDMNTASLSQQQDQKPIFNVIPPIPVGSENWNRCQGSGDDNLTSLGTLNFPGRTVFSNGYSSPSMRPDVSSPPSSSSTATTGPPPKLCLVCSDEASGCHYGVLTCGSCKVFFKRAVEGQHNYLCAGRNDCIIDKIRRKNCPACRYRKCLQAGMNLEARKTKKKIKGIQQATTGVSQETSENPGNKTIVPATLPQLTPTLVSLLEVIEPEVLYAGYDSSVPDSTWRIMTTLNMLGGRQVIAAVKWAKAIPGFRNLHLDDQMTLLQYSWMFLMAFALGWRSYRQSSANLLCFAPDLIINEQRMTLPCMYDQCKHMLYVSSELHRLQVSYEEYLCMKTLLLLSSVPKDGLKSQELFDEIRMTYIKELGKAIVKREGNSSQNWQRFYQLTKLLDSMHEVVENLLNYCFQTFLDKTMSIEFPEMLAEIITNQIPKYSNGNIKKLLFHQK
Method in brief: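 Measures GR pathway activation through a GRE-beta-lactamase reporter stably integrated in HeLa cells, with 18 h compound treatment at 37 C and fluorescence detection using a FRET substrate.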

[18] = qHTS assay to test for compound auto fluorescence at 590 nm (red) in HEK293 cell free culture (AID 720683)
Method in brief: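 Red-channel autofluorescence of compounds in culture medium (DMEM, 10% FBS), no cells, measured at 540/590 nm. Rose Bengal sodium is the reference fluorophore for equivalence.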

[19] = target: Glucocorticoid receptor (Homo sapiens) (UniProt P04150); assay: qHTS assay to identify small molecule antagonists of the glucocorticoid receptor (GR) signaling pathway (AID 720692; active means well fitted inhibition curve with a large enough effect in the signal ratio in the repeat runs, not every such curve was filed as active; the % refers to the signal ratio; further: potency means the concentration at half of the fitted maximal effect)
Method in brief: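 Tox21 10K library screened in concentration-response for blockade of dexamethasone (5 nM final)-induced GRE-bla reporter activity in HeLa cells; 18 h treatment, fluorescence read.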

Measured: Potency

CC(=O)Nc1c(I)c(C(=O)N[C@H]2C(O)O[C@H](CO)[C@@H](O)[C@@H]2O)c(I)c(N(C)C(C)=O)c1I (stereo not given in full)
not listed: [18] | [19]
inactive: all other assays above

CC(=O)Nc1c(I)c(C(=O)O)c(I)c(N(C)C(C)=O)c1I
not listed: [10] | [17]
inactive: all other assays above

O=[N+]([O-])c1c(Cl)cccc1-c1c[nH]cc1Cl
active: [2] 33.5 µM | [4] 10.6 µM | [5] 2.98 µM | [19] 21.3 µM
not listed: [18]
inactive: all other assays above

CCCCCCCCCCCCCCCCCC(=O)OCC(C)O (stereo not given)
active: [3] 23.7 µM
not listed: [5] | [17] | [19]
inactive: all other assays above

COCC(=O)Nc1cc(Sc2ccccc2)ccc1N=C(NC(=O)OC)NC(=O)OC
active: [3] 4.22 µM
not listed: [18]
inactive: all other assays above

O=C(O)[C@@H](O)[C@H](O)[C@H](O)[C@@H](O)C(=O)O (tested in a mixture with another compound)
not listed: [7] | [17] | [19]
inactive: all other assays above

CCOC(=O)O[C@]1(C(=O)COC(=O)CC)CC[C@H]2[C@@H]3CCC4=CC(=O)C=C[C@]4(C)[C@H]3[C@@H](O)C[C@@]21C
not listed: [5] | [17] | [19]
inactive: all other assays above

CNC(=O)c1c(I)c(C(=O)NCC(=O)Nc2c(I)c(C(=O)O)c(I)c(C(=O)NCCO)c2I)c(I)c(N(C)C(C)=O)c1I
not listed: [7] | [17] | [19]
inactive: all other assays above

CC[C@H](C)[C@H]1O[C@]2(CC[C@@H]1C)C[C@@H]1C[C@@H](C/C=C(\C)[C@@H](O[C@H]3C[C@H](OC)[C@@H](O[C@H]4C[C@H](OC)[C@@H](O)[C@H](C)O4)[C@H](C)O3)[C@@H](C)/C=C/C=C3\CO[C@@H]4[C@H](O)C(C)=C[C@@H](C(=O)O1)[C@]34O)O2
active: [2] 4.22 µM | [3] 2.98 µM
not listed: [5] | [17] | [19]
inactive: all other assays above

CCN(CC)CCOc1ccc2nc(N(C)C)sc2c1
not listed: [5] | [17] | [19]
inactive: all other assays above

COc1ccc(C[C@H](N)C(=O)N[C@H]2[C@@H](O)[C@H](n3cnc4c(N(C)C)ncnc43)O[C@@H]2CO)cc1
active: [1] 1.06 µM | [2] 5.96 µM | [3] 2.66 µM
not listed: [5] | [17] | [19]
inactive: all other assays above

O=C(CCCN1CCC(C(=O)c2ccc(F)cc2)CC1)c1ccc(F)cc1
not listed: [11] | [17] | [19]
inactive: all other assays above

CCOC(=O)Oc1c(OC)cc(C(=O)O[C@@H]2C[C@@H]3CN4CCc5c([nH]c6cc(OC)ccc56)[C@H]4C[C@@H]3[C@H](C(=O)OC)[C@H]2OC)cc1OC
active: [4] 10.1 µM
not listed: [5] | [17] | [19]
inactive: all other assays above

C/C=C1\NC(=O)[C@H]2CSSCC/C=C/[C@H](CC(=O)N[C@H](C(C)C)C(=O)N2)OC(=O)C(C(C)C)NC1=O (stereo not given in full)
active: [1] 0.0094 µM | [2] 1.5 µM | [3] 7.5 µM
not listed: [5] | [17] | [19]
inactive: all other assays above
